Assay [1] can be described thus: inhibitors of TNFa-induced NFkB p65 translocation, primary screen, imaging, HUVEC, MLSMR starter and 10KST1 sets (AID 438;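 active = inhibition above 20% together with a positive visual image hit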;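 note: compound added about 3h40 before a 20 min TNFalpha stimulation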;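 for inhibition: signal is the nuclear over cytoplasmic p65 intensity ratio per well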). Particulars: HUVEC TNFa-induced p65 nuclear translocation; cell count: measured here: nuclei count (cytotoxicity indicator), at 2.08 µM; inhibition: at 2 µM, stronger effect = higher value, 0% TNFa-plus-vehicle, 100% no-TNFa wells.
Assay [2] can be described thus: inhibitors of mutant huntingtin aggregation, primary screen, imaging, exon1htt(103Q)mCFP cells, high-content imaging (AID 483).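 For nuclei count: percent of the per-plate median nuclei count of sample wells.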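 Note: compound exposure lasted 3 days before fixation.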 Particulars: exon1htt(103Q)mCFP cell line, aggregate imaging, at 2 µM; inhibition of aggregation: stronger effect = higher value; nuclei count: measured here: cell count, toxicity.
Assay [3] is described as follows: inhibitors of E-selectin induction by TNFa, primary screen, imaging, HUVEC, immunofluorescence, MLSMR starter and 10KST1 sets (AID 487;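 active = visually confirmed hit in the image check and inhibition above 20%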;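 for inhibition: signal is fraction of cell area covered by stained E-selectin grains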;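 for nuclei count: 100% = median nuclei count of all wells on the same plate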). Particulars: HUVEC TNFalpha-induced E-selectin immunofluorescence imaging, at 2 µM; inhibition: stronger effect = higher value; nuclei count: measured here: cell number, toxicity.
The nature of assay [4]: DUSP6 inhibitors restoring Erk phosphorylation by chemical complementation, primary imaging in DUSP6-transfected HeLa (AID 609;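 active = compounds giving at least 50% inhibition in the cell-based MKP-3 phosphatase rescue imaging test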;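 for inhibition: phospho-Erk level distribution per well compared with pooled transfected vehicle control wells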). Particulars: HeLa MKP-3 transfected, phospho-Erk imaging KS statistic, at 10 µM, cells stimulated with TPA for 15 min.
In assay [5] the target is Dual specificity protein phosphatase 6 (Homo sapiens) (UniProt Q16828). The assay is described as above. To be noted: HeLa MKP-3 transfected, phospho-Erk imaging KS statistic; at 10 µM; stronger effect = higher value; cells stimulated with TPA for 15 min.
Dual specificity protein phosphatase 6 (Homo sapiens), sequence (Q16828 whole entry, looked up): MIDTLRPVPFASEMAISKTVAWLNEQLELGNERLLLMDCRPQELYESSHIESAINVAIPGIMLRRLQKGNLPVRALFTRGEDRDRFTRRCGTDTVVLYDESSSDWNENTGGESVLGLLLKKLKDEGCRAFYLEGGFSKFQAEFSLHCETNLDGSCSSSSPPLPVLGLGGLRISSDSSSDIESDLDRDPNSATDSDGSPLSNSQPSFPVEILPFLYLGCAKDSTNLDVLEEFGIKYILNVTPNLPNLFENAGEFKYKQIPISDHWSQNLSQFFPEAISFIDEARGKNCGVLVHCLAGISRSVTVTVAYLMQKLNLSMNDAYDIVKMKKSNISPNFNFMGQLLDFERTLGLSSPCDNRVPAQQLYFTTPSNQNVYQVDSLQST
For assay [6], the target named is Voltage-gated potassium channel subunit beta-2 (Rattus norvegicus) (UniProt P62483). Description: KvBeta enzyme negative modulators, primary screen, biochemical, NADPH fluorescence (AID 622;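 active = fluorescence slope higher than the sample average by over 3 SD, cut at about -0.22 in these data, passing the limit was not always enough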;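 note: slope of raw intensity against log time taken from 70 to 1610 s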). To be noted: recombinant KvBeta, 4-cyanobenzaldehyde reduction, at 10 µM, stronger effect = higher value.
Voltage-gated potassium channel subunit beta-2 (Rattus norvegicus), sequence (P62483 whole entry, looked up): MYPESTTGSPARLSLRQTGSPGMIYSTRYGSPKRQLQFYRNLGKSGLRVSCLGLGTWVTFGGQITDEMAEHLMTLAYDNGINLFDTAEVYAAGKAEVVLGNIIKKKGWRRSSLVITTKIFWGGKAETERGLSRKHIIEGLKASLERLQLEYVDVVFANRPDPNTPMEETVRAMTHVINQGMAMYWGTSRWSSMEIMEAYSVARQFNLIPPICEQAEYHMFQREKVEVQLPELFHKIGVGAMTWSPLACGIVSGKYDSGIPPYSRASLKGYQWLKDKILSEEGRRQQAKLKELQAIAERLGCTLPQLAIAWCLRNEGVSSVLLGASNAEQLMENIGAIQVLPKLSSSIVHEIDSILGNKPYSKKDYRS
Assay [7] shares this target. Description: KvBeta positive modulators, primary screen, biochemical, NADPH fluorescence (AID 623;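 active = NADPH fluorescence slope more negative than the mean of all samples by about 3 SD, 99.7% confidence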;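 note: fluorescence intensity change per second fitted from 20 to 320 s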). Particulars: Recombinant KvBeta, NADPH fluorescence decrease slope, 10 min; at 10 µM; stronger effect = lower value.
Assay [8] concerns the target Alpha-2C adrenergic receptor (Homo sapiens) (UniProt P18825). Description: modulators of alpha2C/GIRK thallium flux, primary screen, cell-based, HEK293 alpha2C/GIRK1/2 (AID 624;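 active = fluorescence slope after compound addition differing from the mean of all screened samples at 99.7% confidence, in either direction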;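 note: slope of fluorescence ratio to pre-addition baseline per second over 15 to 24 s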). To be noted: thallium flux BTC fluorescence, at 10 µM, actives lie on both sides.
The target in assay [9] is Muscarinic acetylcholine receptor M4 (Homo sapiens) (UniProt P08173). Description: compounds altering M4/GIRK thallium flux, either direction, primary screen, M4 allosteric agonist project, cell-based, HEK293 M4/GIRK, BTC-AM (AID 625;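 active = fluorescence slope after compound addition differing from the mean of all tested samples at 99.7% confidence, mostly higher but some lower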;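 note: thallium influx through GIRK channels coupled to M4 in HEK293 cells with BTC-AM dye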). Particulars: at 10 µM, actives lie on both sides.
Muscarinic acetylcholine receptor M4 (Homo sapiens), sequence (P08173 whole entry, looked up): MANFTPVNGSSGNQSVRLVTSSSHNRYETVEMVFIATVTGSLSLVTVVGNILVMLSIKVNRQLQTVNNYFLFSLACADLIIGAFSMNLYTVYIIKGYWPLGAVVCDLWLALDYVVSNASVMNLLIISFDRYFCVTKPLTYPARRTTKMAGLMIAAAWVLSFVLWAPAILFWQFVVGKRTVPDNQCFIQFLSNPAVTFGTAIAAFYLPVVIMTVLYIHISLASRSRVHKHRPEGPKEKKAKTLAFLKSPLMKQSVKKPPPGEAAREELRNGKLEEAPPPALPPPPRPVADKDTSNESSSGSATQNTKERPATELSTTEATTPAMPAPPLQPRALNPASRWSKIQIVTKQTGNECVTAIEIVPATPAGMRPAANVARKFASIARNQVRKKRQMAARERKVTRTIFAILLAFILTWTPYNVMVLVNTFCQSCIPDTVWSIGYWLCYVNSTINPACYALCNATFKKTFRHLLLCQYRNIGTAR
Assay [10] is described as follows: inhibitors of larval lipid processing in zebrafish, primary screen, whole organism, PED6 fluorescence, gall bladder and intestine (AID 686;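 active = a full or partial loss of lipid-probe fluorescence in the fish gall bladder, intestine or both, judged by eye; inactive = no fluorescence loss, or compound toxic to the fish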;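 note: larvae 5 to 7 days old with five fish per well; signal comes from phospholipase A2 cleavage of quenched PED6 carried via bile; overnight exposure to compound and PED6 before scoring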). Particulars: Zebrafish larvae PED6 lipid processing, fluorescence scoring; screened at 20 µM (by protocol).
Assay [11] can be described thus: inhibitors of Chlamydomonas gravitaxis, primary screen, whole organism, Chlamydomonas reinhardtii, WT vs cilia-less mutant, absorbance, 96-well (AID 463189;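 active = inhibition at or above 50% relative to wild type and mutant plate controls; inactive = inhibition below 50%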;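 note: 0% = wild type cc124 cells in DMSO and 100% = ciliumless bld1 mutant cells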). To be noted: OD600 absorbance, 2 days, at 10 µM, stronger effect = higher value.
Assay [12] is described as follows: inhibitors of Sendai virus-induced IRF3 signaling, primary screen, TLR/RLR signaling modifier project, cell-based, Sendai virus stimulus, luciferase, 10K MLSCN set (AID 602276;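 active = inhibition at or above 50% at 10 µM; inactive = inhibition below 50%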;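 note: firefly luciferase from ISG56 promoter only with Renilla not read in this screen; 0% = Sendai virus plus DMSO and 100% = medium plus DMSO without virus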). To be noted: HEK293 RL24 IRF3 luciferase reporter, at 10 µM, stronger effect = higher value. On the technique in general: Reporter assays use an easily measured gene product as a stand-in for the process of interest.

The nature of assay [13]: inhibitors of poly I:C-induced TLR3 signaling, primary screen, cell-based, poly I:C stimulus, luciferase, 10K MLSCN set (AID 602277;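 active = inhibition of the reporter signal at or above 50%; inactive = inhibition below 50%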). Particulars: HEK293-TLR3 RL24 IRF3 luciferase reporter, at 10 µM, stronger effect = higher value.
Where [14] appears, read: measured here: cell density z-score.
Setting [15] is: measured here: nuclear c-Myc green intensity z-score.
The mark [16] stands for this setting: measured here: nuclear pErk red intensity z-score, stronger effect = higher value.

Active and inactive are the calls of the source.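 Rule for the calls, unless noted: active = visual image review flags a hit and inhibition of aggregation exceeds 20%; inconclusive = visual hit but inhibition at or below 20%; inactive = no hit on visual image review.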

The text below walks through data of PubChem BioAssay.

Broadly, the inhibition is the relative decrease from the control value, in per cent.

Alpha-2C adrenergic receptor (Homo sapiens), sequence (P18825 whole entry, looked up): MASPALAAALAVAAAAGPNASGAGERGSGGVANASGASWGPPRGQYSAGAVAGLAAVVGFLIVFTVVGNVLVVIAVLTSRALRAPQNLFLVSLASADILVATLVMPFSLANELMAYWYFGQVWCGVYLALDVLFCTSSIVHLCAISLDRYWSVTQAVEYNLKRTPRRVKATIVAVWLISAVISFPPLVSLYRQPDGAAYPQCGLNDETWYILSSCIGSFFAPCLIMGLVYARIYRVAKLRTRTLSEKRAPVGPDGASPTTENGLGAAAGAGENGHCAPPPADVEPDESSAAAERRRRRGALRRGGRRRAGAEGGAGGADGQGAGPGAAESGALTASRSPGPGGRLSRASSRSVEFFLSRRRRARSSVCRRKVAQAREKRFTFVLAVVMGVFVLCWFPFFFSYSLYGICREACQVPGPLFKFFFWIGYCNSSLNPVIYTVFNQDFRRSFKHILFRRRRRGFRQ

In the case of `CC(=O)Nc1ccc(-c2cc3ccccc3o2)cc1`, the cell count in assay [1] came out at 572. The inhibition in assay [1] was -3.8% (inactive); in assay [3] it was 11% (inactive); in assay [5], -0.233% (inactive); in [11], 17.4% (inactive); in [12], -24.7% (inactive); in [13] it was -112% (inactive). Further, the inhibition of aggregation in assay [2] is -5.2% (inactive). The nuclei count came to 112% in assay [2] and 138% in assay [3]. Further, the results for the z-score in [4] (setting [14]), in [4] (setting [15]) and in [4] (setting [16]) were -0.412, 2.18 and 0.0674, respectively. Besides, the fluorescence slope in assay [6] is -0.468 (inactive); in assay [9], 0.00556 (inactive). Besides, in assay [7], the NADPH fluorescence slope was -0.00011 (inactive). In addition, in assay [8], the slope was 0.00496 (inactive). In addition, the result in assay [10] was inactive.

Regarding `Cc1cc(/C=c2/sc3nc4ccccc4n3c2=O)c(C)n1-c1ccccn1`, the cell count in [1] was determined as 477. Also, the inhibition in assay [1] was -8.3% (inactive); in [3], -51.9% (inactive); in [5], 1.04% (inactive); in assay [11], -7.65% (inactive); in assay [12] it was 58.3% (active); in assay [13], 93% (active). For the same compound, in assay [2], the inhibition of aggregation was -17% (inactive). Moreover, the nuclei count in assay [2] worked out at 105%; in [3], 114%. Besides, the values for the z-score in [4] (setting [14]), in [4] (setting [15]) and in assay [4] (setting [16]) were 0.162, 1.46 and -0.242, respectively. The fluorescence slope was -0.436 (inactive) in [6] and 0.00476 (inactive) in assay [9]. In addition, the NADPH fluorescence slope in assay [7] was -8.3e-05 (inactive). Moreover, the slope in assay [8] is 0.00546 (inactive). Besides, the compound was classed as inactive in assay [10].

Regarding `CCN1CCc2c(C#N)c(N3CCOCC3)nc(NCc3ccccc3)c2C1`, the cell count in assay [1] amounted to 507. Besides, the inhibition is 9.3% (inactive) in assay [1]; -218% (inactive) in assay [3]; -11.5% (inactive) in [5]; 27.4% (inactive) in assay [11]; 10.8% (inactive) in assay [12]; 10.8% (inactive) in assay [13]. Also, in assay [2], the inhibition of aggregation was 4.7% (inactive). Moreover, the nuclei count in [2] stood at 80.7%; in assay [3], 110%. For the same compound, the z-score was 0.377 in assay [4] (setting [14]), -1.7 in assay [4] (setting [15]) and 2.2 in [4] (setting [16]). The fluorescence slope in assay [6] was -0.484 (inactive); in assay [9] it was 0.00486 (inactive). Also, in assay [7], the NADPH fluorescence slope is -3.1e-05 (inactive). Besides, the slope in assay [8] is 0.00496 (inactive). Further, the call in assay [10] was inactive.

For `CCSc1nc(O)c(C2OC(=O)c3c2ccc(OC)c3OC)c(=O)n1-c1ccccc1` (stereo not drawn), the cell count in assay [1] worked out at 504. Besides, the inhibition in assay [1] was 5.8% (inactive); in assay [3] it was -157% (inactive); in assay [5], 1.98% (inactive); in [11], -7.19% (inactive); in assay [12], 13.8% (inactive); in assay [13], 25.6% (inactive). In addition, the inhibition of aggregation in assay [2] was -6.1% (inactive). For the same compound, the nuclei count in assay [2] turned out to be 108%; in assay [3] it was 146%. Besides, the z-score is 0.533 in assay [4] (setting [14]), 0.786 in assay [4] (setting [15]) and -0.555 in [4] (setting [16]). Besides, the fluorescence slope in [6] was -0.416 (inactive); in assay [9], 0.00691 (inactive). Besides, the NADPH fluorescence slope in [7] is -4.4e-05 (inactive). Moreover, in [8], the slope is 0.00632 (inactive). In addition, the compound was called inactive in [10].

Turning to `Cc1c(C2Nc3ccccc3NC3=C2C(=O)CC(C)(C)C3)cnn1C` (stereo not drawn), the cell count in [1] came to 678. In addition, the inhibition is 34.8% (active) in [1]; -16.2% (inactive) in assay [3]; 14.7% (inactive) in [5]; 14.4% (inactive) in [11]; 35.1% (inactive) in assay [12]; 99.4% (active) in assay [13]. Further, the inhibition of aggregation in [2] is -2% (inactive). Further, the nuclei count in assay [2] worked out at 115%; in [3], 101%. Besides, the z-score in assay [4] (setting [14]) was 0.508; in assay [4] (setting [15]), -0.847; in assay [4] (setting [16]), -0.607. The fluorescence slope was -0.548 (inactive) in assay [6] and 0.00628 (inactive) in assay [9]. In addition, in assay [7], the NADPH fluorescence slope is -2.1e-05 (inactive). In addition, the slope in assay [8] is 0.00605 (inactive). In [10], the compound was classed as inactive.

`C/C(=N\O)C(=O)NCCCNCCCN(C)C`: the cell count in assay [1] was 609. Also, the inhibition was -2.7% (inactive) in assay [1]; -42% (inactive) in assay [3]; -3.95% (inactive) in assay [5]; -5.12% (inactive) in assay [11]; 15.3% (inactive) in [12]; 20.9% (inactive) in [13]. Further, the inhibition of aggregation in assay [2] was -14.3% (inactive). Moreover, the nuclei count turned out to be 109% in [2] and 115% in assay [3]. For the same compound, the z-score in [4] (setting [14]) was -1.26; in assay [4] (setting [15]), 0.664; in assay [4] (setting [16]), -0.264. For the same compound, the values for the fluorescence slope in [6] and in assay [9] were -0.495 (inactive) and 0.00686 (inactive), respectively. The NADPH fluorescence slope in assay [7] is -5.8e-05 (inactive). For the same compound, in [8], the slope was 0.0053 (inactive). In assay [10], the outcome was inactive.
